According to PubChem BioAssay AID2314 (National Center for Advancing Translational Sciences (NCATS), 2010):
Where “and” joins values, the source holds several entries; their conditions need not be identical. Equal values may be shown once. Among all 300,000 compounds or so, about 37,000 (12%) were called active. Many of the other results were omitted from the sample, so actives are more common in it than they were. A number with no mark means an inactive call. No stated cut-off is given here; in the data, active means max response mostly above about 13% (no sharp cut-off); inactive means mostly below about 14%.

Test: Cycloheximide Counterscreen for Small Molecule Inhibitors of Shiga Toxin; further: read at 38.3 µM for the half of the compounds with a filed dose; 0% is about no effect
Conditions: cell reporter, cycloheximide protein synthesis inhibition counterscreen; active compounds read high

Row | SMILES | max response
1 | O=C(NCc1ccncc1)C1CCN(C(=O)c2cccc(Cl)c2)CC1 | -4.47%
2 | CC(=O)c1cc(C#N)c(SCC(=O)C(C)(C)C)nc1C | 55.2% (active)
3 | COc1ccc(COCC(O)CN2CCC(C(N)=O)CC2)cc1 (stereo unspecified) | -2.46%
4 | COc1c(O)cc2oc(-c3ccc(O)c(O)c3)cc(=O)c2c1O | 43% (active) and 45.2% (active)
5 | Cc1cc(C)c2nc(NC(=O)C3CCCO3)sc2c1 (stereo unspecified) | 44.3% (active)
6 | Cc1cc2oc(=O)cc(CN3CCN(Cc4ccccc4)CC3)c2cc1C | 1.14%
7 | O=C(CNC(=O)c1ccc(Br)o1)NCC1CCCO1 (stereo unspecified) | -2.05%
8 | COCCNC(=O)C(c1ccc(C)cc1)N(C(=O)CCC(=O)Nc1ccccn1)c1cccc(C)c1 (stereo unspecified) | -1.18%
9 | COC(=O)c1cccc([N+](=O)[O-])c1CS(=O)(=O)c1ccc(C)cc1 | 1.48%
10 | CC(C)n1c(COc2ccccc2)nc2ccccc21 | 2.4%
11 | COc1cccc(N2CCN(c3ccc4nnc(CCC(=O)N5CCN(C)CC5)n4n3)CC2)c1 | -3.61%
12 | Cc1c(C(=O)N2CCCc3ccccc32)sc2nc(-c3ccccc3)cn12 | 7.76% (active)
13 | CCC1CCCCN1C(=O)CSc1nc(C)cc(C)n1 (stereo unspecified) | 0.953%
14 | CCCOc1ccc(Cc2c(O)nc(N)[nH]c2=O)cc1C | -2.37%
15 | COc1ccc2c(Cl)c(-c3nnco3)sc2c1 | 0.855%
16 | Cc1ccnc(NC(=O)c2ccc(Cl)c([N+](=O)[O-])c2)c1 | 28.9% (active)
17 | Nc1ccc(C(=O)NCc2ccccc2)cc1 | -1.11%
18 | CCC(C)c1ccccc1NC(=O)CN(C)CC(=O)Nc1ccccc1SC (stereo unspecified) | -13.3%
19 | CC1=NN(C(N)=S)C(=O)C1N=Nc1cc(Cl)ccc1Cl (stereo unspecified) | 4.61%

Row | SMILES | max response
20 | CCc1cccc(NC(=O)CCC(=O)O)c1 | -2.1%
21 | CN(Cc1ccc(F)cc1Cl)S(=O)(=O)c1cccs1 | 15.3%
22 | Cc1cccc(C(=O)Nc2ccc3c(c2)C(=O)N(CC(C)C)C3=O)c1 | 10.4%
23 | Cc1ccc(-c2csc(NC(=O)Cn3[nH]c(=O)c4ccccc4c3=O)n2)cc1 | 11.5%
24 | CC(C)(C)n1nnnc1C(c1ccccc1F)N1CCN(C(=O)c2ccco2)CC1 (stereo unspecified) | -1.72%
25 | Cc1ccccc1-n1cc(CNC(=O)CC2C(=O)NCCN2C/C=C/c2ccccc2)cn1 (stereo unspecified) | 0.457%
26 | COc1ccc(Nc2cc(Sc3ccc(OC)cc3)ncn2)cc1 | 12.3%
27 | C[n+]1ccc(C(=O)NCc2ccccc2)cc1 | -2.14%
28 | Cc1cccc(N2C(=O)CC(SC(N)=Nc3ccccc3)C2=O)c1 (stereo unspecified) | 6.82%
29 | C/C(=N/OC(=O)c1cccc(C(F)(F)F)c1)c1cnccn1 | -2.87%
30 | Cc1cccc(-[n+]2c(-c3cccc(Br)c3)[nH]c3nc4ccccc4nc32)c1 | 0.81%
31 | CCOCCCNC(=S)Nc1ccc2nc(N3CCN(CC)CC3)cc(C)c2c1 | -1.07%
32 | COCc1c(C(=O)N/N=C\c2cccnc2)nnn1-c1nonc1N | -4.36%
33 | Cc1[nH]c2ccccc2c1SCC(=O)Nc1nccs1 | 29.5% (active)
34 | CCn1cc(/C=C(\NC(=O)c2cc(OC)c(OC)c(OC)c2)C(=O)N2CCN(C)CC2)c2ccccc21 | -3.51%
35 | CCOC(=O)c1sc(NC(=O)CSc2nc(C)cc(C(F)(F)F)n2)c(C#N)c1C | 1.11%
36 | O=S(=O)(c1ccc(Br)c2ccccc12)N1CCOCC1 | -2.9%
37 | CC(=O)c1cc2c(cc1NC(=O)Cn1nc(-c3ccc(F)cc3)ccc1=O)OCO2 | 0.865%
38 | O=C(Nc1ccc2c(c1)CCC2)c1cccc(S(=O)(=O)Nc2ccccc2Cl)c1 | 8.91%

Row | SMILES | max response
39 | CCNC(=S)N(CCN(CC)CC)Cc1cc2cc3c(cc2[nH]c1=O)OCCO3 | -0.726%
40 | O=C(Nc1ccccc1)c1cc2ccccc2[nH]1 | 42.1% (active)
41 | O=C(NCc1ccco1)c1sc2cccc(F)c2c1Cl | 24.8% (active)
42 | COc1ccc(C2CC(c3cccs3)=NN2c2nc(C)c(C(C)=O)s2)cc1OC (stereo unspecified) | 14%
43 | COc1ccc(CCNC(=O)CN2C(=O)CCSc3ccccc32)c(OC)c1 | -1.78%
44 | Cc1nc(SCC(=O)Nc2cc(C)on2)c2c(C)c(C)sc2n1 | -2.36%
45 | O=C(NCc1cccnc1)C12CC3CC(CC(C3)C1)C2 | -4.42%
46 | O=C(COc1ccccc1)Nc1ccc(N2CCN(C(=O)c3cccs3)CC2)cc1 | -1.71%
47 | COc1ccc(OCCNS(=O)(=O)Cc2ccccc2)cc1 | -3.58%
48 | CC(=O)N1CCN(C(=O)C2(NC(=O)Nc3ccc(C)cc3)CCCCC2)CC1 | 6.9%
49 | Cc1cnc(C(=O)OCC(=O)N2CCc3ccccc32)cn1 | 9.5%
50 | N#Cc1c(NC(=O)c2ccc(N3CCOCC3)c([N+](=O)[O-])c2)sc2c1CCCC2 | 1.18%
51 | Oc1ccc(-c2csc(Nc3cccnc3)n2)cc1 | 33.7% (active)
52 | COc1ccc(NC(=O)c2sccc2SCC#N)cc1 | 40% (active)
53 | Cc1ccc(-c2nc3c(cnn3-c3ccccc3)c(=O)o2)cc1 | -3.4%
54 | c1ccc(CSCCc2ccncc2)cc1 | 7.75%
55 | NC(=O)C(Cc1ccccc1)NC(=O)C12CC3CC(CC(C3)C1)C2 (stereo unspecified) | 0.275%
56 | O=S(=O)(/C=C/c1ccccc1)NCCc1ccccn1 | 10.5%
